Screens from PubChem BioAssay.
Only some compounds are listed: those with a hit (about 6.9% of all), similar ones and a draw of the others.
SW480 rerep – inducers of DNA re-replication in SW480 colon cancer cells; SW480 DNA re-replication, Hoechst DNA content imaging, 48 h; Potency, µM (highest dose often 46.1 µM), for inactives: top-dose re-replication activation, most hits filed as activators; 340,000 compounds, 1.8% hits; also: potency is read from the fitted curve at half-maximal effect; % of control where 0% means no effect; nearly all actives have a fitted effect of over 55% in size
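Image-based read-out: total Hoechst fluorescence of nuclei (405 nm excitation, 500-530 nm emission), with hits raising the fraction of high-intensity nuclei. SW480 colon cells incubated 48 hr with compounds at 37 C.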
Giardia killer – kills Giardia lamblia | Giardia lamblia trophozoite viability | activity change, % at 7.66 µM, hits read low | 340,000 compounds, 0.15% hits; in the data active = activity change below about -80%; inconclusive = between about -30% and that limit;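 also: parasites exposed to compound for two days anaerobically before the ATP read; % is scaled to controls: 0 for no effect and ±100 for the full control effect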
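Compounds were tested on trophozoites seeded at 100 cells/well and held 48 hrs at 37 deg C anaerobically. An ATP-based luminescent kit measured the remaining live cells.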
KB-3-1 tox – kills parental KB-3-1 adenocarcinoma cells | KB-3-1 viability, CellTiter-Glo ATP luminescence, 72 h | Potency, µM (highest dose often 46.1 µM), usual class: cytotoxic | 400,000 compounds, 1.4% hits; also: potency is read from the fitted curve at half-maximal effect; % is scaled to controls: 0 for no effect and ±100 for the full control effect; nearly all actives have a fitted effect of over 60% in size
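Cells are dispensed, compounds pinned in, plates held at 37 °C for 72 h, then CellTiter-Glo is added and luminescence read after 10 minutes. Cell line: parental KB-3-1 in phenol-red-free DMEM, 10% FBS.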
S-ASM inh – blocks human secretory acid sphingomyelinase; 340,000 compounds, 0.006% hits; P17405; AID 504937; placental ASM, HMU-PC fluorogenic substrate, 60 min; Potency, µM (doses to about 57.5 µM), for inactives: at the top dose activity change, negative = inhibition, actives largely listed as inhibitors; also: potency is read from the fitted curve at half-maximal effect
Target sequence (P17405 47-631 limits assumed): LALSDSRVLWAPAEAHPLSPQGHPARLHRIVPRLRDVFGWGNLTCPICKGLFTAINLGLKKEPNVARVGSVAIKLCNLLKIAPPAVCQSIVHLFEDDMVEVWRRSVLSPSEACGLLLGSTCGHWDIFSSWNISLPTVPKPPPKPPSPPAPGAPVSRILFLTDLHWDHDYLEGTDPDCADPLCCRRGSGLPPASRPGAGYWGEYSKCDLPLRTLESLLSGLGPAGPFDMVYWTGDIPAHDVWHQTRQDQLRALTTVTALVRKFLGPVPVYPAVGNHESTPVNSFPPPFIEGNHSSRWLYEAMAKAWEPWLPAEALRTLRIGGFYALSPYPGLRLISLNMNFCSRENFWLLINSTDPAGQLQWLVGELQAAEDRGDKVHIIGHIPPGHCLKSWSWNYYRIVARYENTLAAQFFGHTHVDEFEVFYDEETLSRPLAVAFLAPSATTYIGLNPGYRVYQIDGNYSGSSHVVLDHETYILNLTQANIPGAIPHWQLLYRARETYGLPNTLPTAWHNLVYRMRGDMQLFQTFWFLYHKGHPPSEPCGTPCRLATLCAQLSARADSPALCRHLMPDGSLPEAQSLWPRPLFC
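Fluorescence read-out (Ex 386 nm, Em 447 nm) after stopping the reaction at pH 10. Enzyme: ASM from human placenta; substrate HMU-PC0, 9 uM final; 60 min, 37 °C. Compound preincubation 10 min, ambient temperature.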
KB-V1 cytotox – kills drug-selected multidrug resistant KB-V1 cells; KB-V1 MDR cells viability, CellTiter-Glo, 72 h; Potency, µM (highest dose often 46.1 µM), hits mostly cytotoxic; 400,000 compounds, 3.4% hits; AID 1347076; also: potency is read from the fitted curve at half-maximal effect; % is scaled to controls: 0 for no effect and ±100 for the full control effect; nearly all actives have a fitted effect of over 60% in size
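Cytotoxicity via CellTiter-Glo luminescence after 72 h compound exposure at 37 degrees C. Cells: drug-selected KB-V1 line, DMEM phenol-red free plus 10% FBS. Compounds tested at multiple concentrations; normalized data fitted to concentration-effect curves.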
MCF10A rerep – induces DNA re-replication in MCF 10a normal breast cells. MCF 10A DNA re-replication, Hoechst nuclear intensity, 48 h. Potency, µM (titrated, usually from 46.1 µM), for the others: top-dose activity, positive = re-replication, hits mostly activators. 350,000 compounds, 2.9% hits. AID 624296; also: potency is read from the fitted curve at half-maximal effect; % of control where 0% means no effect; nearly all actives have a fitted effect of over 50% in size
Starred values were filed as active, the others as inactive; i = inactive; ? = inconclusive; · = no result given; [ ] = dose if it differs, or a comment. Unless noted, calls follow the shape of the dose curve; as a rule, active = well fitted curve in the direction sought with a large enough effect; inconclusive = small, poorly fitted or top-dose-only effect, or another doubt; inactive = no such curve, though single readings can be large; an effect the other way counts as inactive or inconclusive.

SMILES | SW480 rerep | Giardia killer | KB-3-1 tox | S-ASM inh | KB-V1 cytotox | MCF10A rerep
CCCOc1ccc(N2C(=O)C/C(=C\c3ccccc3)C2=O)cc1 | -1% | 8 | i | -2% | i | 2%
Cc1ccccc1NCc1ccc([N+](=O)[O-])s1 | ? | -20 | ? | -2% | i | 4.6µM*
COc1ccc(NC(=O)C2Cc3c(-c4ccc5c(c4)OCO5)ccnc3O2)cc1OC (centres undefined) | · | · | ? | · | i | ·
CC(=O)Nc1ccc(-c2nnc(SCc3ccccc3)n2C)cc1 | · | · | ? | · | i | ·
Cc1ccc(NC(=O)C2CCC(CNS(=O)(=O)c3cccc4nsnc34)CC2)c(Cl)c1 (centres undefined) | · | · | i | · | i | ·
COc1cc(OC)cc(-c2nc3ccccc3c(=O)n2OC(=O)c2ccccc2C)c1 | 0% | 6 | i | -4% | ? | 16µM*
Cc1cc(C)c(NC(=O)COC(=O)C2CCCCC2)c(C)c1 | ? | 16 | i | -5% | i | 4%
O=c1c2c(n3cnnc3n1-c1ccccc1)-c1ccccc1CC21CCCC1 | -47% | 1 | i | 1% | i | 24%
Cc1cnc2c(C)ccc(C)c2c1/C=C/c1ccc(N(C)C)cc1 | · | · | i | · | i | ·
NC(=O)C1CCN(c2nccc(-c3ccc4c(c3)OCCO4)n2)CC1 | · | · | 9.2µM* | · | ? | ·
CCC(C(=O)NCCc1ccccc1)n1nc(C)n2c(cc3sccc32)c1=O (centres undefined) | · | · | i | · | i | ·
Cc1[nH]c2ccccc2c1C(=O)c1cc(Cc2ccccc2)sc1N | · | · | 21µM* | · | 18µM* | ·
CCOC(=O)c1c(NC(=O)c2ccccc2Br)sc2c1CCc1ccccc1-2 | 16µM* | 38 | i | 0% | 13µM* | ?
COc1cc([N+](=O)[O-])cc(/C=N/NC(=O)c2cccnc2)c1O | ? | 5 | ? | -3% | i | 6.5µM*
O=Cc1c[nH]c2ccccc12 | · | 19 | · | · | · | ·
CCCCNC(=O)CSc1nc2cc(OC)c(OC)cc2c(=O)n1Cc1ccc(OC)cc1 | -5% | -9 | i | 0% | 2.1µM* | 6%
N#Cc1nc(-c2ccc(F)cc2)oc1NCCN1CCOCC1 | -16% | -1 | i | 2% | ? | 12%
COCCCN(Cc1ccco1)C(=O)c1cc2c(s1)-c1ccccc1OC2 | · | · | ? | · | 10µM* | ·
C=CC[n+]1c(-c2ccc(C)cc2)csc1Nc1c(C)n(C)n(-c2ccccc2)c1=O | -4% | -2 | ? | 4% | ? | 7%
CC(=O)Nc1ccc(N/C=C/C(=O)c2ccc(C)o2)cc1 | 0% | -8 | i | -5% | i | 23µM*
CCOc1cc(/C=C2\C(=N)N3N=C(S(C)(=O)=O)SC3=NC2=O)ccc1OCCOc1cccc(OC)c1 | 6% | -11 | i | -7% | i | 23µM*
Cc1ccc(CNc2nc(C)nc3sc4c(c23)CCC4)cc1 | 6% | 10 | i | -13% | 8.2µM* | 18%
CCN(CC)C(=O)/C(C#N)=C/c1cc(O)c(O)c([N+](=O)[O-])c1 | 17% | · | · | · | · | 4%
COc1cc(-c2ccc(NC(=O)c3ccc(C)cc3)c(OC)c2)ccc1NC(=O)c1ccc(C)cc1 | 2.6µM* | -16 | i | -2% | i | 1.6µM*
CCOC(=O)/C=c1\s/c(=C\c2c(OCC)ccc3ccccc23)c(=O)n1CC(=O)NCC1CCCO1 (centres undefined) | 23% | -13 | ? | -12% | ? | ?
SMILES | SW480 rerep | Giardia killer | KB-3-1 tox | S-ASM inh | KB-V1 cytotox | MCF10A rerep
CCOC(=O)c1c(C)c(C(=O)NC2CCCCCC2)c(C)n1C | 3% | 7 | i | 1% | 8.2µM* | 20%
COc1ccccc1NS(=O)(=O)c1ccc(NC(=O)Cc2cccs2)cc1 | -12% | -16 | i | -2% | 21µM* | 7%
CCN(CC)c1ccc(C2C(C(N)=O)=C(C)Nc3nc(SCc4ccccc4Cl)nn32)cc1 (centres undefined) | · | · | i | · | ? | ·
CCCCN1CC(c2nc3ccccc3n2CCCCOc2ccccc2C)CC1=O (centres undefined) | · | · | i | · | ? | ·
CCSc1nc(-c2ccc(OC)cc2)cc(-c2ccccc2)c1C#N | -3% | -7 | i | -1% | i | ?
Cc1ccc(S(=O)(=O)Nc2ccccc2C(=O)N2CCOCC2)cc1 | -3% | 0 | ? | -5% | i | 2%
COCCNC(=O)CN1C(=O)COc2ccc(S(=O)(=O)N3CCCC3)cc21 | · | · | i | · | i | ·
Cc1ccc(N=c2oc3cc(O)ccc3cc2C(N)=O)cc1 | 16µM* | -7 | i | i | i | 9.2µM*
CC1(C)CC(=O)C=C(NCc2cccc(C(F)(F)F)c2)C1 | 9.2µM* | 6 | i | 12% | ? | -5%
COc1ccc(-c2cc(-c3cccs3)c(C#N)c(SCC(=O)NCc3ccccc3)n2)cc1 | 5%[9.22 µM] | -14 | i | 80% | i | 4%
O=C(NCc1ccc(Cl)cc1)c1ccc2c(c1)N(Cc1ccccc1F)C(=O)c1ccccc1S2=O (centres undefined) | · | · | i | · | ? | ·
Cc1nnc(SC(C)C(=O)NC2CCCc3ccccc32)n1-c1ccccc1 (centres undefined) | 0% | -3 | ? | 8% | ? | -2%
CCN(CC(=O)Nc1ccc(Br)cc1)CC(=O)Nc1cc(C)on1 | -2% | 13 | i | -5% | ? | 2%
CN(CC(=O)NCCc1ccc(S(N)(=O)=O)cc1)Cc1ccc(Cl)cc1Cl | -11% | -28 | ? | 3% | 16µM* | -2%
C=CCN1C(=O)/C(=C2/Sc3ccc(OC)cc3N2C)SC1=Nc1ccccc1 | 7.3µM* | -11 | i | 8% | i | ?
O=C(CN(Cc1ccccc1F)S(=O)(=O)c1ccc(Cl)cc1)NCCC1=CCCCC1 | -1% | 20 | ? | -2% | 6.5µM* | ?
O=C(Nc1ccc(F)cc1)c1ccc(-n2cncn2)c([N+](=O)[O-])c1 | 50% | -15 | ? | -6% | 12µM* | 0%
CCCOc1ccc(C(=O)NNC(=S)NC(=O)CC)cc1 | ? | -14 | 13µM* | -3% | ? | 16µM*
Cc1nc(-c2cc(C#N)c(=O)[nH]c2C)cs1 | -6% | -4 | ? | 0% | 4.6µM* | -2%
